The source made the active and inactive calls.

This is an account of results in PubChem BioAssay.

One assay addresses Albumin (Bos taurus) (UniProt P02769). In words: compounds binding labelled BSA control protein – biochemical, small-molecule microarray, Alexa647 label, 635/667 nm fluorescence, artefact control for SMM control protein annotation, profiling panel (AID 1118).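 Also: score merges 667 nm emission intensity and signal-to-noise per printed compound spot.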 Conditions: BSA-A647 binding, fluorescence 635 nm, higher = more signal.
The nature of assay [1]: probe aXIP binding to arrayed compounds – biochemical, NeuroSMM set, 635/667 nm fluorescence, primary screen (AID 1119).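 Also: probe is the protein aXip251-270 applied at 1 µg/mL to compound-printed slides; binding of probe to printed compounds measured as 667 nm fluorescence plus signal to noise.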 Conditions: small-molecule microarray, higher = more signal, called active from +8 up or from −8 down.
Assay [2] is described as follows: probe aNOTCH3 binding on compound microarray – biochemical, small-molecule microarray, 635/667 nm fluorescence, primary screen (AID 1120).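 Also: probe is a biotin-tagged antibody raised against NOTCH3 rather than NOTCH3 protein; score merges spot fluorescence near 667 nm with spot signal to noise.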 Conditions: higher = more signal.
Assay [3] in a line: probe aNOTCH2 binding on compound microarray – biochemical, small-molecule microarray, 635/667 nm fluorescence, primary screen (AID 1121).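 Also: score merges feature fluorescence read at 667 nm with its signal to noise.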 Conditions: higher = more signal.
The target in assay [4] is Carbonic anhydrase 2 (Homo sapiens) (UniProt P00918). Nature of the assay: compounds binding carbonic anhydrase 2 – biochemical, small-molecule microarray, Alexa647-labelled CAII, profiling panel (AID 1122). Conditions: CAII-A647 binding fluorescence, higher = more signal.
Assay [5] in a line: COS7 lysate on small-molecule microarray, probe aHis, 635 nm (AID 1123).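 Also: z-score combines 667nm fluorescence intensity with signal-to-noise per printed compound spot.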 Conditions: COS7 cell lysate, fluorescence, higher = more signal.
Assay [6] is described as follows: probe aLAP1 signal on lysate-treated microarray – cell lysate, small-molecule microarray, COS7 lysate, primary screen (AID 1124).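 Also: lysate comes from COS7 cells expressing LAP1 and is applied at 0.3 µg/mL; score merges spot fluorescence near 667 nm with signal-to-noise over triplicate slides.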 Conditions: probe aLAP1, fluorescence, higher = more signal.
A further assay has as its system Sam68 (KHDRBS1). In words: compounds binding KHDRBS1 protein – biochemical, small-molecule microarray, 635 nm fluorescence, primary screen (AID 1125).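 Also: score merges 667 nm channel intensity with signal to noise over triplicate slides.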 Conditions: higher = more signal.
For assay [7], the system named is Chordin-like protein 2 (CHRDL2). Nature of the assay: compounds binding chordin-like 2 – biochemical, small-molecule microarray, 635 nm fluorescence, primary screen (AID 1126).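 Also: printed compound slides probed with Chrdl2 protein at 4 µg/mL for 1 h at 4 C; score merges 667 nm emission intensity with signal to noise over three replicate slides.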 Conditions: fluorescence 635 nm, higher = more signal.
Assay [8] deals with Concanavalin-A (Canavalia ensiformis) (UniProt P02866). In words: compounds binding concanavalin A lectin – biochemical, small-molecule microarray, Alexa647 label, 635 nm, artefact control for SMM control protein annotation, primary screen (AID 1127).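 Also: z combines 667 nm emission intensity with signal-to-noise across three replicate slides.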 Conditions: ConA-A647 binding fluorescence, higher = more signal.
Sequence of Concanavalin-A (Canavalia ensiformis) (P02866 whole entry, looked up): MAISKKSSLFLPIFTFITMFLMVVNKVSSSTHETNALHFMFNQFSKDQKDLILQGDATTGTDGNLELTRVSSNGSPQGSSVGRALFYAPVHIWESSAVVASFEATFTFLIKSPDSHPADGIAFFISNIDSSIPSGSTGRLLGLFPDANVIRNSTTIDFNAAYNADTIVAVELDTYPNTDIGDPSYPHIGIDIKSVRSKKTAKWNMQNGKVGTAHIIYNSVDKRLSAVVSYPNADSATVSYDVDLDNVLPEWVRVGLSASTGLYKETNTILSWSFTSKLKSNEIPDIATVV

Sequence of Albumin (Bos taurus) (P02769 whole entry, looked up): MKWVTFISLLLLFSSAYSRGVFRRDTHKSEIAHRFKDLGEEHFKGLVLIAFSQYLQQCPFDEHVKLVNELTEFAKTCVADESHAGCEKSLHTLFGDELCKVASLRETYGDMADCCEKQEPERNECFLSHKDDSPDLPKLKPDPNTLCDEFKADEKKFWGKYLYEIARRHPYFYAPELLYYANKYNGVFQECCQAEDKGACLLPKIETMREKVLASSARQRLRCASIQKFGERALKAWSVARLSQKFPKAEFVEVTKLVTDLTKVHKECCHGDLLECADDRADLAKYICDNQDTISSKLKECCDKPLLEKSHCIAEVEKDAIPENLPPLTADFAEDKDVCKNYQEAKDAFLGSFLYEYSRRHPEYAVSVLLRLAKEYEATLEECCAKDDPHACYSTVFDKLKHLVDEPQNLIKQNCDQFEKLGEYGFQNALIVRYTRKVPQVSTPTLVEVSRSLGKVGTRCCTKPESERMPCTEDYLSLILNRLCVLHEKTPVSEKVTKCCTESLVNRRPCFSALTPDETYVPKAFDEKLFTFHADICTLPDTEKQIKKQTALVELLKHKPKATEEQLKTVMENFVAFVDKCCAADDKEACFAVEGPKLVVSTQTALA

For the compound `CO[C@@H]1COC(=O)CCC[C@@H](C)[C@H](OC)COC(=O)[C@H](Cc2ccccc2)NC(=O)CC=C[C@H]1C`, the composite z-score with Albumin (Bos taurus) was -0.603; in [2], -0.16; in assay [3], -0.175; in assay [4] it was -0.571; in assay [5] it was -1.42; in assay [6], -0.34. Besides, the results for the composite z-score (in the assay with Sam68 (KHDRBS1); in assay [7]; in assay [8]) were -1.56, 1.39 and -1.21, respectively. The composite Z-score in [1] is 0.274 (inactive).

In the case of `CC(C)=C1C(=O)C(c2ccccc2)=C2CN3C(=O)N(CCc4ccccc4)C(=O)[C@]3(Cc3ccc(F)cc3)[C@H]21`, the composite z-score in the assay with Albumin (Bos taurus) is 0.697; in assay [2], 0.186; in assay [3] it was 0.148; in [4], 0.306; in [5], 1.04; in [6], 0.34. The composite z-score with Sam68 (KHDRBS1) is 0.639; in assay [7] it was -2.22; in [8] it was -1.05. For the same compound, the composite Z-score in assay [1] was 1.87 (inactive).

As for `C[C@H](c1ccccc1)N1C(=O)[C@H]2[C@H]3[C@H](O)[C@H](O)CC(=O)[C@@H]3CC[C@H]2C1=O`, the composite z-score in the assay with Albumin (Bos taurus) was 0.493; in assay [2], 0.148; in [3], -0.114; in assay [4], 0.496; in [5], 0.13; in assay [6] it was 0.876. Also, the composite z-score in the assay on Sam68 (KHDRBS1) is -0.0681; in assay [7], 0.604; in assay [8] it was 0.162. Further, the composite Z-score in [1] was 0.17 (inactive).

Take `CO[C@@H]1COC(=O)CC=C[C@@H](C)COC(=O)[C@H](COCc2ccccc2)NC(=O)CC=C[C@H]1C`: the composite z-score was -1.2 in the assay with Albumin (Bos taurus); -0.111 in assay [2]; -0.108 in assay [3]; -0.788 in [4]; -0.843 in assay [5]; 0.864 in assay [6]. Also, the composite z-score in the assay on Sam68 (KHDRBS1) is -0.597; in assay [7], 1.48; in assay [8] it was -2.62. Also, the composite Z-score in assay [1] was 1.13 (inactive).

Consider `CCOC(=O)C1=CCC(c2cc3ccccc3[nH]2)NC1` (stereo not given), for which the composite z-score was 0.653 with Albumin (Bos taurus); 0.173 in [2]; 0.069 in [3]; 0.63 in [4]; 1.7 in assay [5]; 0.944 in [6]. Moreover, the composite z-score in the assay with Sam68 (KHDRBS1) was 0.689; in [7], 0.215; in assay [8] it was -0.668. Moreover, in assay [1], the composite Z-score was 0.0894 (inactive).

On to `CO[C@@H]1COC(=O)CCC[C@@H](C)[C@H](OC)COC(=O)CCC[C@H]1C`, for which the composite z-score with Albumin (Bos taurus) is -0.27; in assay [2], -0.0967; in assay [3] it was -0.0907; in assay [4], -0.277; in assay [5], -0.307; in assay [6] it was -0.0693. Further, the composite z-score is -0.12 in the assay on Sam68 (KHDRBS1), 0.777 in [7] and -0.302 in assay [8]. In assay [1], the composite Z-score is 0.231 (inactive).

Regarding `Cn1c(=O)n2n(c1=O)[C@H]1[C@H](O)[C@@H]3O[C@@H]3C(=NOC[C@@H](O)COCc3ccco3)[C@H]1CC2`, the composite z-score in the assay with Albumin (Bos taurus) was 0.125; in [2], 0.236; in [3], -0.208; in assay [4], -0.142; in assay [5], 0.145; in assay [6] it was -0.0856. Further, the composite z-score in the assay on Sam68 (KHDRBS1) was 0.373; in assay [7], 0.535; in assay [8], 0.59. Also, the composite Z-score in assay [1] was -0.383 (inactive).

`Cc1cc(C)c(-c2cc([C@H](C)ON=C3[C@H]4CCn5c(=O)n(-c6ccccc6)c(=O)n5[C@H]4[C@H](O)[C@@H]4O[C@H]34)on2)c(C)c1`: the composite z-score was 0.652 in the assay with Albumin (Bos taurus); 0.125 in assay [2]; -0.205 in assay [3]; 0.311 in assay [4]; 0.486 in [5]; 0.0647 in [6]. In addition, the composite z-score came to 0.416 in the assay with Sam68 (KHDRBS1), 0.231 in assay [7] and 0.706 in assay [8]. Moreover, in assay [1], the composite Z-score was -0.853 (inactive).

For `C[N+](C)(C)CCCCCCNC(=O)[C@@H]1C[C@@H]2C(=O)N3CCC[C@H]3C(=O)N2[C@@H]1c1cccc(OCCO)c1`, the composite z-score with Albumin (Bos taurus) was -0.45; in assay [2], -0.182; in assay [3] it was -0.205; in assay [4] it was 0.581; in [5], 1.56; in [6] it was 0.338. For the same compound, the composite z-score with Sam68 (KHDRBS1) amounted to 0.927; in [7], 0.954; in assay [8], 0.743. Further, in assay [1], the composite Z-score was 0.372 (inactive).

As for `CCCNC(=O)[C@@H]1c2ccccc2C(=O)N(Cc2ccccc2Cl)[C@H]1c1ccc(CO)cc1`, the composite z-score in the assay with Albumin (Bos taurus) is 0.414; in assay [2] it was -0.0794; in [3] it was -0.0631; in assay [4], 0.585; in [5], 1.86; in assay [6], 0.779. For the same compound, the composite z-score in the assay with Sam68 (KHDRBS1) came to 1.3; in assay [7], 0.36; in assay [8], 1.13. Also, the composite Z-score in assay [1] is -0.231 (inactive).

`O=C1O[C@@H](c2ccccc2)[C@@H](c2ccccc2)N2[C@@H](c3ccc(OCCO)cc3)[C@]3(C(=O)Nc4ccc(C#CCCO)cc43)[C@@H](C(=O)N3CCCCCCC3)[C@H]12`: the composite z-score is 0.259 with Albumin (Bos taurus); 1.66 in assay [2]; 0.745 in assay [3]; 0.896 in assay [4]; 3.6 in assay [5]; 1.02 in assay [6]. Besides, the composite z-score in the assay on Sam68 (KHDRBS1) came to 1.3; in assay [7], 1.25; in [8], 1.15. For the same compound, the composite Z-score in assay [1] is 7.58 (inactive).

For `CCOC(=O)C1=CC[C@H]2C(=O)N(CC)C(=O)[C@@H]12`, the composite z-score with Albumin (Bos taurus) was 0.343; in assay [2] it was 0.0242; in [3] it was -0.0866; in assay [4] it was 0.522; in assay [5], 1.01; in assay [6], 0.111. The composite z-score came to 1.09 with Sam68 (KHDRBS1), 0.363 in assay [7] and 0.65 in assay [8]. Also, in assay [1], the composite Z-score is 0.806 (inactive).

Turning to `CC1(C)OCC(C(O)C2=CCCCC2=O)CO1` (stereo not given), the composite z-score with Albumin (Bos taurus) came to 0.157; in assay [2] it was 0.119; in [3], 0.148; in assay [4], 0.548; in assay [5], 0.395; in [6], 0.697. For the same compound, the results for the composite z-score (in the assay on Sam68 (KHDRBS1); in assay [7]; in [8]) were 0.826, 0.883 and 1.01, respectively. Besides, in assay [1], the composite Z-score was 0.0887 (inactive).

Consider `CCOC(=O)NN=C1C[C@@H](O)[C@@H](O)[C@@H]2[C@@H]3C(=O)N(C[C@@H]4CCCO4)C(=O)[C@@H]3CC[C@@H]12`, for which the composite z-score was 0.16 with Albumin (Bos taurus); 0.0927 in assay [2]; -0.166 in assay [3]; 0.0815 in assay [4]; 0.361 in assay [5]; 0.649 in assay [6]. The figures for the composite z-score (with Sam68 (KHDRBS1); in [7]; in assay [8]) were 0.339, 0.0214 and 0.437, respectively. The composite Z-score in [1] was -0.354 (inactive).

As for `CCOC(=O)NN=C1C[C@@H](O)[C@@H](O)[C@@H]2[C@@H]3C(=O)N(C4CCCCC4)C(=O)[C@@H]3CC[C@@H]12`, the composite z-score with Albumin (Bos taurus) was 0.272; in [2] it was -0.0598; in assay [3] it was -0.0534; in [4], 0.0286; in assay [5], -0.636; in [6], 1.25. The values for the composite z-score (in the assay on Sam68 (KHDRBS1); in assay [7]; in assay [8]) were 0.39, 0.645 and 0.616, respectively. For the same compound, in [1], the composite Z-score is -0.288 (inactive).

For `C=CCOC(=O)[C@H]1[C@@H]2C(=O)O[C@@H](c3ccccc3)[C@@H](c3ccccc3)N2[C@@H](c2ccc(OCCOC(=O)[C@H]3C[C@H]4C(=O)N5CCC[C@H]5C(=O)N4[C@H]3c3cccc(OCCO)c3)cc2)[C@]12C(=O)Nc1ccc(I)cc12`, the composite z-score in the assay with Albumin (Bos taurus) was found to be 0.898; in assay [2], 1.36; in [3], 0.554; in assay [4], 0.879; in [5] it was 3.06; in assay [6], 1.25. Also, the composite z-score with Sam68 (KHDRBS1) worked out at 1.29; in [7], 1.24; in assay [8] it was 1.23. The composite Z-score in [1] is 1.9 (inactive).

Turning to `CCOC(=O)CCN1C(=O)[C@H]2[C@H]3[C@H](O)[C@H](O)CC(=NOC[C@@H](O)COCc4ccco4)[C@@H]3CC[C@H]2C1=O`, the composite z-score was 0.723 with Albumin (Bos taurus); -0.0932 in assay [2]; -0.124 in assay [3]; 0.214 in assay [4]; 0.171 in [5]; 0.256 in assay [6]. Moreover, the composite z-score in the assay on Sam68 (KHDRBS1) came to 0.0665; in assay [7] it was 0.457; in assay [8], 0.318. In assay [1], the composite Z-score was -0.244 (inactive).
